Measurements reported in PubChem BioAssay (NCATS).
Results filed as inconclusive are left out. Active and inactive are the calls of the source. Calls follow the shape of the dose curve; as a rule, active = well fitted curve in the direction sought with a large enough effect; inconclusive = small, poorly fitted or top-dose-only effect, or another doubt; inactive = no such curve, though single readings can be large; an effect the other way counts as inactive or inconclusive. *1 amine or outer side, *2 acyl side, *3 side chain or, on linkers, in order; H or OH if unused. Where a SMILES comes first, the peptide text is derived from it. Bridges are numbered along the chain shown (N, C = ends). [ ]: non-standard residue; d: D form. The star is where a group is joined. ξ: configuration not given here. X10 = NC1=NCCC(C(N[*:1])C(=O)[*:2])N1; ΔAla(3-NHCONH2) = NC(=O)NC=C(N)C(=O)O; ξβ3hOrn = NCCCC(N)CC(=O)*; Dap = NC[CH](N)C(=O)O

Legend:
[1] = molecular target: Protein phosphatase 1D (Homo sapiens) (UniProt O15297); test: RapidFire Mass Spectrometry qHTS Assay for Modulators of WT P53-Induced Phosphatase 1 (WIP1) (AID 1347424);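 also: amount of dephosphorylated VEPPL-S-QETFS peptide product formed by WIP1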; also: potency is read from the fitted curve at half-maximal effect;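 as to activity change, negative = inhibition: series mostly up to about 63 µM; plate controls were DMSO wells for no effect and GSK830371 inhibitor control at 10 µM for full effect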
Protein phosphatase 1D (Homo sapiens), sequence (O15297 whole entry, looked up): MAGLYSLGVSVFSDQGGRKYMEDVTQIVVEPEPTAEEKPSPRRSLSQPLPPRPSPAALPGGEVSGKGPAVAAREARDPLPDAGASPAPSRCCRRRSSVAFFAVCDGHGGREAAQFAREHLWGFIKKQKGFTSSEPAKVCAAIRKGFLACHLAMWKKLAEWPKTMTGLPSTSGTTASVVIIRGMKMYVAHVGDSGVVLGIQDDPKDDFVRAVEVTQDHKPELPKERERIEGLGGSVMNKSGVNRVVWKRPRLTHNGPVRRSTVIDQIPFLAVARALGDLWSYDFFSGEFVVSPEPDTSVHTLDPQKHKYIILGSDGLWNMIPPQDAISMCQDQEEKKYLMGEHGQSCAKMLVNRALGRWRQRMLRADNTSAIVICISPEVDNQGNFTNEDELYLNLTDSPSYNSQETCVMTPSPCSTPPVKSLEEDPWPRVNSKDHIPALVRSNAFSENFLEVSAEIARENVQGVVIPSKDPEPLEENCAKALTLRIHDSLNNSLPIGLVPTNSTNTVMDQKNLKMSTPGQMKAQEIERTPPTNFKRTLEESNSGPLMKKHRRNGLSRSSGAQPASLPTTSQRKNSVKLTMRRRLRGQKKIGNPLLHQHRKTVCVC
Outline: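 WIP1 (10 nM final) was preincubated 1 h at room temperature with compounds in Tris-HCl pH 7.5, 30 mM MgCl2, TCEP, EGTA, BSA; 2 uM VEPPL-pS-QETFS phosphopeptide was added for 5 min, quenched with formic acid, and dephosphorylated product quantified by RapidFire MS.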

[2] = molecular target: Protein phosphatase 1D (Homo sapiens) (UniProt O15297); test: Rhodamine-PBP qHTS Assay for Modulators of WT P53-Induced Phosphatase 1 (WIP1) (AID 1347425); also: % of control where 0% means no effect
Outline: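 The read-out is the change in Rhodamine-PBP fluorescence (f1 - f0, ex 525/em 598 nm) as Pi is released, read each minute for 11 min. Final reaction: 5 nM WIP1, 10 uM phosphopeptide VEPPL-pS-QETFS, 10 uM Rh-PBP, 50 mM Tris-HCl pH 7.5, 30 mM MgCl2. Compound was preincubated with enzyme for 1 hour at room temperature.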

[3] = Primary qHTS for inhibitors of La Crosse Virus (LACV) - induced cell death in SH-SY5Y cells (AID 1508616);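 also: top concentration of the series differs between compounds; 0% = infected DMSO wells and 100% = uninfected DMSO wells; higher means more rescue of cells from virus-induced death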
Outline: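 Protection against LACV-induced cell death is scored in SH-SY5Y cells exposed to compounds and virus (0.01 MOI) for 6 days. Data normalized to virus-infected DMSO wells and virus-free DMSO wells.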

[4] = molecular target: Calcium and integrin-binding protein 1 (Homo sapiens) (UniProt Q99828); test: Primary qHTS for Identification of Calcium Integrin Binding Protein 1 (CIB1) Competitor (AID 1508620); also: potency is read from the fitted curve at half-maximal effect;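 as to activity change, negative = inhibition: GST tagged CIB1 binding a fluorescein labelled alphaIIb integrin peptide tracer; top concentration of the series differs between compounds; % is scaled to controls: 0 for no effect and ±100 for the full control effect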
Calcium and integrin-binding protein 1 (Homo sapiens), sequence (Q99828 whole entry, looked up): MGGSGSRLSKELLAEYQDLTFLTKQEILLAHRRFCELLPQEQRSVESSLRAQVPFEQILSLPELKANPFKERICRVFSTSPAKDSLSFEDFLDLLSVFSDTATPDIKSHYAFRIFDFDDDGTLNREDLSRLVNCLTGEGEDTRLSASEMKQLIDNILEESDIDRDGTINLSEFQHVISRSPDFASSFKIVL
Outline: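 Fluorescence polarization competition: CIB1-GST (1 uM final) preincubated with compound 15 min at room temperature, then FITC-labeled alphaIIb peptide (100 nM final) added for another 15 min. Polarization read at Ex 480/Em 540.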

CCC1=C[C@@H]2CN(C1)Cc1c([nH]c3ccccc13)[C@@](C(=O)OC)(c1cc3c(cc1OC)N(C)[C@H]1[C@@](O)(C(=O)OC)[C@H](OC(C)=O)[C@]4(CC)C=CCN5CC[C@]31[C@@H]54)C2
inactive: Potency [1] | outcome [2] | outcome [3]

CCN(CC)CC(=O)OCC(=O)[C@@]1(O)CC[C@H]2[C@@H]3CCC4=CC(=O)CC[C@]4(C)[C@H]3[C@@H](O)C[C@@]21C
inactive: Potency [1] | outcome [2] | outcome [3]

COC(=O)C1=C(C)NC(C)=C(C(=O)OCCc2ccc(N3CCN(C(c4ccccc4)c4ccccc4)CC3)cc2)C1c1cccc([N+](=O)[O-])c1 (stereo not given)
inactive: Potency [1] | outcome [2] | outcome [3] | Potency [4]

C[C@H]1C[C@@H]2[C@H]([C@@H](O)C[C@@]3(C)[C@H]2CC[C@]3(O)C(=O)CO)[C@@]2(C)C=CC(=O)C=C12
inactive: Potency [1] | outcome [2] | outcome [3]

O=C(O)c1ccccc1S
inactive: Potency [1] | outcome [2] | outcome [3] | Potency [4]

CC(NCCC(c1ccccc1)c1ccccc1)c1ccccc1 (stereo not given)
inactive: Potency [1] | outcome [2] | outcome [3] | Potency [4]

NS(=O)(=O)c1cc2c(cc1Cl)CN(C1CCCCC1)C2=O
inactive: Potency [1] | outcome [2] | outcome [3]

CCCCCCCCCCCCCCCC[n+]1ccccc1
inactive: Potency [1] | outcome [2]

O=C1Nc2ccccc2C1(c1ccc(O)cc1)c1ccc(O)cc1
inactive: Potency [1] | outcome [2] | outcome [3] | Potency [4]

CNC[C@H](O)[C@@H](O)[C@H](O)[C@H](O)CO
inactive: Potency [1] | outcome [2] | outcome [3] | Potency [4]

CC(=O)[C@@]1(O)CC[C@H]2[C@@H]3C[C@H](C)C4=CC(=O)CC[C@]4(C)[C@H]3CC[C@@]21C
inactive: Potency [1] | outcome [2] | outcome [3] | Potency [4]

CC(C)(C)C1CCC(CC2=C(O)c3ccccc3C(=O)C2=O)CC1 (stereo not given)
inactive: outcome [2] | Potency [4]

O=C1Cc2cc(Cl)ccc2N1
inactive: Potency [1] | outcome [2] | outcome [3] | Potency [4]

C=C(C)C(=O)OCC(O)CO (stereo not given)
inactive: Potency [1] | outcome [2] | outcome [3] | Potency [4]

CCCC(=O)OCOC(=O)C1=C(C)NC(C)=C(C(=O)OC)C1c1cccc(Cl)c1Cl (stereo not given)
inactive: outcome [2] | Potency [4]

C[N+](C)(CCOc1ccccc1)Cc1cccs1
inactive: Potency [1] | outcome [2] | outcome [3] | Potency [4]

Nc1ncnc2c1ncn2Cc1c(F)cccc1Cl
inactive: Potency [1] | outcome [2] | outcome [3] | Potency [4]

CC(CCc1ccc2c(c1)OCO2)NN (stereo not given)
inactive: Potency [1] | outcome [2] | outcome [3] | Potency [4]

COCCc1ccc(OCC2CO2)cc1 (stereo not given)
inactive: outcome [2] | outcome [3] | Potency [4]

O=c1[nH]sc2cc(Cl)ccc12
inactive: Potency [1] | outcome [2]
active: Potency [4] 3.55 µM

CC(C)(c1ccc(O)cc1)c1ccc(O)cc1
inactive: Potency [1] | outcome [3] | Potency [4]

O=C(Nc1ccc(Cl)cc1)Nc1ccc(Cl)c(C(F)(F)F)c1
active: Potency [1] 12.6 µM
inactive: outcome [3] | Potency [4]

O=C1NC(c2ccccc2)(c2ccccc2)C(=O)N1COP(=O)(O)O
inactive: Potency [1] | outcome [2] | outcome [3] | Potency [4]

CCCCCCOC(=O)NC(=N)c1ccc(NCc2nc3cc(C(=O)N(CCC(=O)OCC)c4ccccn4)ccc3n2C)cc1
inactive: Potency [1] | outcome [2] | outcome [3] | Potency [4]

O=C(OCC(COC(=O)c1cccnc1)(COC(=O)c1cccnc1)COC(=O)c1cccnc1)c1cccnc1
inactive: Potency [1] | outcome [2] | outcome [3] | Potency [4]

CCCCC(CC)COC(=O)c1ccccc1C(=O)O (stereo not given)
inactive: Potency [1] | Potency [4]

Nc1c[n+](N2CCOCC2)no1
inactive: outcome [2] | outcome [3] | Potency [4]

Nc1ccc2c(c1)CN1C(=O)c3ccccc3C1=N2
inactive: Potency [1] | outcome [2] | outcome [3] | Potency [4]

NCCCC(N)CC(=O)NCC1NC(=O)C(CO)NC(=O)C(N)CNC(=O)C(C2CCN=C(N)N2)NC(=O)C(=CNC(N)=O)NC1=O (stereo not drawn) (H-[Dap]S[Dap](ξβ3hOrn)[ΔAla(3-NHCONH2)][X10]; lactam 1-C; configuration not given here)
inactive: activity change, negative = inhibition [1] 2.35% [at 0.505 µM] | activity change, negative = inhibition [2] 11.7% [at 0.575 µM] | activity change [3] 8.73% [at 0.0343 µM] | activity change, negative = inhibition [4] -1.21% [at 1.07 µM]

Cc1cc2nc3ccc(=[N+](C)C)cc-3sc2cc1N
inactive: Potency [1] | outcome [3]

CC(=O)N1CCN(c2ccc(O)cc2)CC1
inactive: Potency [1] | outcome [2] | outcome [3] | Potency [4]

N#C/C(=C1/SC[C@@H](c2ccc(Cl)cc2Cl)S1)n1ccnc1
inactive: outcome [3] | Potency [4]

c1ccc2occc2c1
inactive: Potency [1] | outcome [2] | outcome [3] | Potency [4]

Cc1nc(N)nc(N)c1-c1ccc(Cl)c(Cl)c1
inactive: Potency [1] | outcome [2] | outcome [3] | Potency [4]

Cc1cccc(C)c1NC(=O)c1cc(S(N)(=O)=O)c(Cl)cc1O
inactive: Potency [1] | outcome [2] | outcome [3] | Potency [4]

CC(C)(C)CC(=O)OCC(=O)[C@@]1(O)CC[C@H]2[C@@H]3CCC4=CC(=O)C=C[C@]4(C)[C@H]3[C@@H](O)C[C@@]21C
inactive: Potency [1] | outcome [2] | outcome [3] | Potency [4]

CC(C)(C)c1ccc(O)c(O)c1
inactive: outcome [2] | Potency [4]

Fc1ccc(C(c2ccc(F)cc2)N2CCNCC2)cc1
inactive: Potency [1] | outcome [2] | outcome [3] | Potency [4]

NC(=O)C1(N2CCCCC2)CCN(CCCN2c3ccccc3CCc3ccc(Cl)cc32)CC1
inactive: Potency [1] | outcome [2] | Potency [4]

CCN(CC)CC(=O)Oc1ccc(NC(C)=O)cc1
inactive: Potency [1] | outcome [2] | outcome [3] | Potency [4]

CCC(=O)Oc1ccc2c(c1)CC[C@@H]1[C@@H]2CC[C@@]2(C)[C@H]1C[C@@H](OC(=O)CC)[C@@H]2OC(=O)CC
inactive: Potency [1] | outcome [2] | outcome [3] | Potency [4]

CO[C@@H]1[C@@H](OC)[C@H](C)[C@@](O)(CC(=O)O)O[C@H]1[C@H](C)[C@H]1O[C@@]2(CC[C@@](C)([C@H]3CC[C@@](C)([C@@H]4O[C@@H]([C@H]5O[C@](C)(O)[C@H](C)C[C@@H]5C)C[C@@H]4OC4C[C@H](OC)[C@@H](OC)[C@H](C)O4)O3)O2)C[C@H](O)[C@H]1C (stereo not given in full)
inactive: Potency [1] | outcome [2] | Potency [4]

O=C(O)Cn1c(=O)n(Cc2ccc(Br)cc2F)c(=O)c2ccc(Cl)cc21
inactive: Potency [1] | outcome [3]

Nc1c(I)cc(I)c(C(=O)N(CCC(=O)O)c2ccccc2)c1I
inactive: Potency [1] | outcome [2] | outcome [3] | Potency [4]

O=C(Nc1ccc(Cl)cc1)Nc1ccc(Cl)c(Cl)c1
inactive: outcome [2] | outcome [3] | Potency [4]

NS(=O)(=O)c1cc(C(=O)NN2C[C@H]3[C@H]4CCC(C4)[C@H]3C2)ccc1Cl
inactive: Potency [1] | outcome [2] | outcome [3] | Potency [4]

CCCCN(CCN(CCCC)C(=O)N1CCOCC1)C(=O)N1CCOCC1
inactive: Potency [1] | outcome [2] | outcome [3] | Potency [4]
